Bioassay records: PubChem, National Center for Advancing Translational Sciences (NCATS)
The list is not random: actives were taken first. Their share in the collection is about 12%.
JMJD2A Tudor: inhibitors of human JMJD2A Tudor domain. 390,000 compounds, 4.4% hits. AID 504339. AlphaScreen JMJD2A-Tudor / H3K4me3 peptide binding. O75164. Potency, µM (doses to about 114 µM), without a hit: at the top dose activity change, negative = inhibition, hits mostly inhibitors; further: potency means the concentration at half of the fitted maximal effect; on the % scale 0 is the no-effect control and ±100 the full control effect; nearly all actives have a fitted effect of over 50% in size
G9a inh: blocks human histone lysine methyltransferase G9a | 350,000 compounds, 8.8% hits | G9a H3K9 monomethylation, AlphaScreen, 2 h | Potency, µM (highest dose often 102 µM), inactives show at the highest dose activity, negative = inhibition, usual class: inhibitors; further: potency means the concentration at half of the fitted maximal effect; on the % scale 0 is the no-effect control and ±100 the full control effect; nearly all actives have a fitted effect of over 75% in size
Target sequence (Q96KQ7 913-1193 limits assumed): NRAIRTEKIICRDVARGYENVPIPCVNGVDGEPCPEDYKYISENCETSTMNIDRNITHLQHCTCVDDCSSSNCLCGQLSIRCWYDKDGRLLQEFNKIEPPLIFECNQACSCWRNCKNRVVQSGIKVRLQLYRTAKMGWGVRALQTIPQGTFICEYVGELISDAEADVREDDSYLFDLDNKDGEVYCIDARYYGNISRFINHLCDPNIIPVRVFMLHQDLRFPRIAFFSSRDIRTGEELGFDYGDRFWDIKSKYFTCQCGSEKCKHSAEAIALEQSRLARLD
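Step 1: enzyme (final 20 nM) with compound, 15 min RT. Step 2: substrate peptide 500 nM and SAM 20 uM, 2 h RT. Step 3: anti-H3K9me1 antibody and AlphaScreen beads, 10 min, then plate read.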
BAZ2B block: BAZ2B (human) inhibition; Q9UIF8; AlphaScreen BAZ2B-H3K14Ac peptide displacement; Potency, µM (titrated, usually from 114 µM), inactives show at the top dose activity change, negative = inhibition, usual class: inhibitors; 360,000 compounds, 4.4% hits; further: potency means the concentration at half of the fitted maximal effect; on the % scale 0 is the no-effect control and ±100 the full control effect; nearly all actives have a fitted effect of over 60% in size
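In this displacement format the biotinylated H3(5-23) peptide acetylated at Lys14 serves as ligand at 50 nM, with BAZ2B at 50 nM in PBS pH 7.4 containing 0.01% Tween-20. Donor and acceptor beads are 10 ug/mL final.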
HP1b chromo inh: blocks HP1-beta chromodomain binding to methylated histone tails | P83916 | AlphaScreen HP1-beta / biotin-H3K9me3 peptide binding | Potency, µM (top dose mostly 114 µM), for inactives: top-dose activity change, negative = inhibition, usual class: inhibitors | 390,000 compounds, 0.56% hits | AID 540317; further: potency means the concentration at half of the fitted maximal effect; nearly all actives have a fitted effect of over 70% in size
Target sequence (P83916 whole entry, looked up): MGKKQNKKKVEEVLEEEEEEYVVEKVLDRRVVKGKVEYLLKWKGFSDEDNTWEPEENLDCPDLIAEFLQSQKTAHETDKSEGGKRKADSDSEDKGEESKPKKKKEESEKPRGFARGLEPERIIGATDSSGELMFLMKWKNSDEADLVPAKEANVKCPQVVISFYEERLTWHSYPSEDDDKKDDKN
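AlphaScreen: HP1-beta (50 nM) preformed 30 min with biotin-H3(1-18)K9me3 peptide (50 nM) in PBS pH 7.4, 0.01% Tween-20. Compound added for 30 min at RT, then streptavidin donor/nickel chelate acceptor beads (10 ug/mL) for 30 min.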
PI5P4K alpha inh: inhibitors of human PI5P4K alpha; 330,000 compounds, 1.2% hits; PI5P4Kalpha enzyme, ADP-Glo luminescence, 60 min; active compounds read low; max response, %; AID 652105; active means max response of -50% or lower; inconclusive means between -30% and -50%; inactive means -30% or higher; further: value at the top dose of about 77 µM; on the % scale 0 is the no-effect control and ±100 the full control effect
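Enzyme plus substrate dispensed, test compounds pinned in, then ATP (5 microM final) added. After 60 min at RT, ADP-Glo reagent 1 for 45 min and reagent 2 for 30 min preceded luminescence imaging.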
PLK1 PBD inh: blocks phosphopeptide binding to human PLK1 polo-box domain | Plk1 PBD binding of FITC phosphopeptide, fluorescence polarization | Potency, µM, without a hit: max response, negative = inhibition, most hits filed as inhibitors | 360,000 compounds, 2.8% hits; further: potency means the concentration at half of the fitted maximal effect; series mostly up to about 57 µM; on the % scale 0 is the no-effect control and ±100 the full control effect; nearly all actives have a fitted effect of over 65% in size
The depositor's hits bear a star; ? = inconclusive; · = not tested or not shown; [ ] = another dose, or the depositor's remark. Unless noted, the call rests on the fitted dose curve; in most records, active means well fitted curve in the direction sought with a large enough effect; inconclusive means small, poorly fitted or top-dose-only effect, or another doubt; inactive means no such curve, though single readings can be large; an effect the other way counts as inactive or inconclusive.

SMILES | JMJD2A Tudor | G9a inh | BAZ2B block | HP1b chromo inh | PI5P4K alpha inh | PLK1 PBD inh
CCOc1ccccc1C(=O)N[C@H](C(=O)OCC(=O)Nc1nnc(-c2ccccc2)o1)C(C)C | -17% | · | · | -10% | -13 | -10%
CCn1c(C)nc2cc(C(=O)NNS(=O)(=O)c3c(F)cc(F)c(Cl)c3F)ccc21 | 25µM* | 40µM* | -20% | 17% | 2 | -9%
Cn1c(N)c(C(=O)COC(=O)c2ccccc2C(=O)c2ccc(Cl)cc2)c(=O)n(C)c1=O | -26% | · | · | -13% | 1 | -2%
c1ccc(-c2ccccc2OCCN2CCOCC2)cc1 | 14µM* | 10µM* | 79µM* | 20µM* | -8 | -4%
O=C1CNC(=O)/C1=C/c1ccc(O)cc1 | -16% | -41%[59 µM] | -8% | 21% | · | -29%
CCn1c(CNC(=O)COc2ccc(C(C)C)cc2)nnc1SCC(=O)Nc1ccc(F)cc1 | -11% | 0%[12.7 µM] | -7% | 23% | · | 2%
O=C(CSc1nccn1-c1ncc(C(F)(F)F)cc1Cl)c1ccc(Br)cc1 | -18% | ? | -33% | -12% | -5 | 2.4µM*
CC(=O)c1cccc(NS(=O)(=O)c2ccc(N/C=C/C(=O)c3ccc(F)cc3)cc2)c1 | -20% | 8.9µM* | ? | 16% | -7 | 0%
O=C(Cc1ccc(S(=O)(=O)N2CCOCC2)s1)NCC1CCCCC1 | -23% | -23% | ? | -9% | ? | -11%
O=C(O)CCCCCNC(=O)Nc1ccc2c(c1)OCCO2 | -10% | 30%[59 µM] | 7% | 23% | 5 | 1%
COc1ccc(C2/C(=C(/O)c3ccccc3)C(=O)C(=O)N2CC(C)O)c(OC)c1 (stereo not drawn) | 18µM* | ? | -25% | 11% | 2 | -14%
CC(C)(C)SCCNS(=O)(=O)c1ccc(Cl)cc1 | 18µM* | 36%[12.7 µM] | -1% | -14% | -5 | ?
COc1ccc(-c2nc(C)c(CCNC(=O)C(=O)Nc3cccc(F)c3)s2)cc1OC | -15% | 6%[59 µM] | -1% | 18%[57 µM] | · | ·
COc1ccc(N2CCN(C(c3cccs3)C(C)NC(=O)c3ccco3)CC2)cc1 (stereo not drawn) | ? | 3.5µM* | ? | -15% | · | -4%
CCCN(CCC)CC(O)Cn1cc(/C=C/C(=O)c2ccc(OCC)cc2)c2ccccc21 (stereo not drawn) | ? | -39%[59 µM] | ? | -1% | · | ·
CCCOCC1CC2(SC(=Nc3ccc(C)cc3)NC2=O)C(=O)O1 (stereo not drawn) | -15%[11.4 µM] | -17%[12.7 µM] | -2% | -12% | 8 | 27µM*
CS(=O)(=O)c1ccccc1C(=O)Nc1ccc(-c2nc3ccccc3[nH]2)cc1 | -18% | 19% | -23% | 0%[57 µM] | -5 | -14%
Cc1c(Cl)cccc1NC(=O)Cn1c(CCC(=O)O)ccc1-c1ccc(Cl)cc1 | 35µM* | ? | 56µM* | ? | -10 | ?
CC1(C)CC(=O)C(C=NCCN2CCN(C3CC(=O)N(c4ccc(Br)cc4)C3=O)CC2)=C(O)C1 (stereo not drawn) | ? | 6%[0.501 µM] | 1% | -9% | -16 | 27µM*
Cn1cccc1-c1cc(C(=O)O)[nH]n1 | -7% | 50µM* | ? | 33% | · | 0%
O=[N+]([O-])c1ccc(Nc2c3ccccc3nc3ccccc23)cc1 | ? | 13µM* | ? | -20% | 2 | -10%
CCOC(=O)C1CCCN(CC(=O)Nc2cccc(C(C)=O)c2)C1 (stereo not drawn) | 22µM* | 18µM* | 50µM* | ? | 2 | -4%
Cc1[nH]n(-c2ccccc2)c(=O)c1C(c1ccc(O)c([N+](=O)[O-])c1)c1c(C)[nH]n(-c2ccccc2)c1=O | ? | · | · | -51% | -25 | 24µM*
O=C(NC1CCCC1)c1sc(=S)n2c1[nH]c(=O)c1ccccc12 | 89µM* | ? | ? | -36% | · | ?
CCN1CCc2c(sc(NC(=O)c3ccc(S(=O)(=O)N4CCCC(C)C4)cc3)c2C(=O)OC)C1 (stereo not drawn) | -19% | -3%[59 µM] | 0% | 34% | · | ·
SMILES | JMJD2A Tudor | G9a inh | BAZ2B block | HP1b chromo inh | PI5P4K alpha inh | PLK1 PBD inh
COc1ccc(CCNc2nc3cc(OC)c(OC)cc3c3nc(-c4ccccc4)nn23)cc1OC | -3% | -28%[59 µM] | ? | -3% | · | ·
COc1cc(/C=C2/NC(=O)N(Cc3ccccc3F)C2=O)cc(OC)c1O | -20% | 35µM* | 1% | 33% | 1 | -4%
COc1cc(C2Nc3cccc4cccc(c34)N2)cc(OC)c1O | ? | 7.9µM* | ? | ? | · | ?
CC(CCN1CCOCC1)c1ccccc1 (stereo not drawn) | 22µM* | 11µM* | ? | ? | -1 | -8%
CC1=C(C(=O)OCc2ccccc2)C(c2ccc(N(C)C)cc2)NC(=O)N1 (stereo not drawn) | ? | 10µM* | ? | -24% | · | 1%
O=C1CC(c2ccco2)CC2=C1C(c1cccnc1)n1nc(C(F)(F)F)nc1N2 (stereo not drawn) | ? | · | · | -14% | · | ·
O=C1CCc2cc(S(=O)(=O)Nc3ccccc3-c3ccccc3)ccc2N1 | -20% | · | · | · | · | ·
Cc1cnc(CNc2ncncc2-c2ccc3c(c2)OCO3)cn1 | · | -4%[0.501 µM] | · | · | · | ·
Cc1ccc(C)c(OCC(=O)Nc2ccccc2N2CCCC2)c1 | ? | 40µM* | ? | 12% | 11 | -3%
O=C(O)COn1c(-c2ccccc2)nc2ccc([N+](=O)[O-])cc21 | ? | 45µM* | 50µM* | 11% | ? | ?
COc1ccc(NC(=O)C2Cc3c(-c4cccc(C(C)=O)c4)ccnc3O2)cn1 (stereo not drawn) | · | · | · | · | -7 | -8%
COc1ccc(NC(=O)C(OC)c2ccccc2)cc1Cl (stereo not drawn) | 7% | -11%[59 µM] | 12% | 35% | 5 | -1%
Cc1ccc(NC(=O)CSc2nc3ccc(NC(=O)CCc4ccccc4)cc3s2)c(C)c1 | -8% | 3%[59 µM] | -10% | 14% | · | ·
Cc1csc(B(O)O)c1 | -18% | · | · | 21% | · | ·
CC(C)Cc1ccc(-c2ccc3nccn3c2)cc1 | · | · | · | · | 0 | 1%
Cc1cccc(N2CCN(Cc3oc(CO)cc(=O)c3O)CC2)c1C | ? | 5%[12.7 µM] | -37% | 25% | -2 | 0%
CCC(C(=O)NC(C)c1ccccc1)C(=O)NC(C)c1ccccc1 (stereo not drawn) | -11% | 14%[2.33 µM] | 2% | 16% | -2 | 3%
Nc1ccc(CCCC(=O)NCc2cccnc2)cc1 | · | · | · | · | 4 | 1%
O=C(O)c1cn(C2CC2)c2cc(N3CCN(S(=O)(=O)c4ccc5c(c4)OCCO5)CC3)c(F)cc2c1=O | ? | 5%[12.7 µM] | 50µM* | -19% | -3 | -3%
Cc1ccc(NC(=O)N2CCC(n3c(C)nc4cccnc43)CC2)c(Cl)c1 | 5% | 9%[59 µM] | -12% | 39% | · | ·
COc1cc(C(CC(=O)Nc2ccc(Br)cn2)N2Cc3ccccc3C2=O)cc(OC)c1OC (stereo not drawn) | -8% | -3%[59 µM] | -21% | 44% | · | ·
